The nature of experiment [1]: qHTS assay to identify small molecule that activate the aryl hydrocarbon receptor (AhR) signaling pathway - cell viability counter screen (AID 743086). Further: nearly all actives have a fitted effect of over 45% in size. Further: potency means the concentration at half of the fitted maximal effect. Summed up: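 HepG2-AhR-luc (HG2L7.5c1) cells, 4000/well, were preincubated 5 h at 37C, exposed to compound in qHTS format for 24 hr at 37C, then given CellTiter-Fluor for 30 min; viability was read as fluorescence in the reporter wells.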
(In general: In qHTS, concentration-response curves come from the screen itself.)

A short description of experiment [2]: qHTS assay for small molecule agonists of the antioxidant response element (ARE) signaling pathway (AID 743202; active means well fitted activation curve with a large enough effect in the signal ratio in the repeat runs, not every such curve was filed as active; the % refers to the signal ratio; further: potency means the concentration at half of the fitted maximal effect). Summed up:
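Compounds delivered in DMSO to ARE-bla HepG2 cells (2,000 cells/well, pre-incubated 5 h) and left 16 h at 37 C. LiveBLAzer B/G FRET substrate then added for 2 h at RT before fluorescence reading.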

A short description of experiment [3]: qHTS assay for small molecule agonists of the antioxidant response element (ARE) signaling pathway - cell viability counter screen (AID 743203; calls by dose curve; further: nearly all actives have a fitted effect of over 55% in size). Summed up:
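ARE-bla HepG2 cells were plated, rested 5 h at 37C/5% CO2, then exposed to compounds in DMSO for 16 h. Viability was read as CellTiter-Glo luminescence after 30 min at room temperature, in the same wells as the ARE screen.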

Experiment [4] in a line: qHTS assay for small molecule activators of the heat shock response signaling pathway - cell viability counter screen (AID 743209). Further: nearly all actives have a fitted effect of over 50% in size. Further: potency means the concentration at half of the fitted maximal effect. Summed up:
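HSE-bla HeLa cells plated overnight, then exposed to Tox21 compounds (23 nL in DMSO) for 5 h at 37 C. After the bla reporter read, CellTiter-Glo was added in the same wells and luminescence read after 30 min at room temperature.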

Experiment [5] is described as follows: qHTS assay for small molecule activators of the heat shock response signaling pathway (AID 743210; active means well fitted activation curve with a large enough effect in the signal ratio in the repeat runs, with a control signal flat, not every such curve was filed as active; the % refers to the signal ratio;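 further: HeLa cells with beta-lactamase reporter driven by heat shock elements; series mostly up to about 63 µM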). Summed up:
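Reporter gene assay: HeLa cells stably bearing an HSE-bla construct, compound treatment 5 h at 37 C, LiveBLAzer substrate 2.5 h at RT, fluorescence intensity.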

Experiment [6] is described as follows: qHTS assay to identify small molecule agonists of the peroxisome proliferator-activated receptor delta (PPARd) signaling pathway - cell viability counter screen (AID 743211). Further: nearly all actives have a fitted effect of over 55% in size. Further: potency means the concentration at half of the fitted maximal effect. Summed up: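 Read-out: CellTiter-Glo luminescence, 30 min RT, measured in the same wells as the beta-lactamase reporter. Cells: GeneBLAzer PPAR delta UAS-bla HEK293H, 3000 cells/well, compound exposure 17 h at 37C.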

In experiment [7] the target is Peroxisome proliferator-activated receptor delta (Homo sapiens) (UniProt Q03181). The experiment is described as follows: qHTS assay to identify small molecule agonists of the peroxisome proliferator-activated receptor delta (PPARd) signaling pathway (AID 743212; calls by dose curve). Summed up: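 A PPARd-bla HEK293H line with beta-lactamase under an Upstream Activator Sequence is treated with compounds at 37 C. Substrate loading for 2 h at room temperature precedes the fluorescence measurement.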

For experiment [8] the target is unchanged. The experiment is described as follows: qHTS assay to identify small molecule antagonists of the peroxisome proliferator-activated receptor delta (PPARd) signaling pathway (AID 743215; active means well fitted inhibition curve with a large enough effect in the signal ratio in the repeat runs, not every such curve was filed as active; the % refers to the signal ratio;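 further: cells stimulated with agonist L165041 at 300 nM final during compound exposure; series mostly up to about 62 µM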). The procedure, abridged: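 PPARd-bla HEK293H cells (UAS-bla reporter) preincubated 5 h, then given compound plus 300 nM final L165041 agonist for 17 h at 37 C. Beta-lactamase activity read by LiveBLAzer B/G FRET substrate fluorescence after 2 h at room temperature.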

The nature of experiment [9]: qHTS assay to identify small molecule agonists of the farnesoid-X-receptor (FXR) signaling pathway - cell viability counter screen (AID 743218). Further: nearly all actives have a fitted effect of over 45% in size. The procedure, abridged:
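FXR-UAS-bla HEK 293T cells exposed to compounds for 16 h at 37C. Cytotoxicity read in the same wells by CellTiter-Glo luminescence after 30 min at room temperature, following the beta-lactamase FRET read.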

Experiment [10] can be described thus: qHTS assay to identify small molecule antagonists of the farnesoid-X-receptor (FXR) signaling pathway - cell viability counter screen (AID 743221; active means well fitted cell-killing curve with a large enough effect in the repeat runs, not every such curve was filed as active; further: nearly all actives have a fitted effect of over 50% in size; further: potency means the concentration at half of the fitted maximal effect). The procedure, abridged: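 HEK 293T FXR-bla cells, 5 h pre-incubation; compound + CDCA 50 uM final, 16 h, 37 C; beta-lactamase FRET read first, then CellTiter-Glo luminescence, 30 min RT.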
Experiment [11] concerns the target Vitamin D3 receptor (Homo sapiens) (UniProt P11473). As to the kind of experiment: qHTS assay to identify small molecule agonists of the vitamin D receptor (VDR) signaling pathway (AID 743222; calls by dose curve). The procedure, abridged:
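VDR-bla cells plated 4 h at 37 C, then exposed to compounds for 16 h at 37 C. Beta-lactamase reporter activity measured by fluorescence after 2 h room-temperature loading with LiveBLAzer B/G FRET substrate.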

Experiment [12] can be described thus: qHTS assay to identify small molecule antagonists of the peroxisome proliferator-activated receptor gamma (PPARg) signaling pathway - cell viability counter screen (AID 743194). Further: nearly all actives have a fitted effect of over 55% in size. Further: potency means the concentration at half of the fitted maximal effect. Summed up: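 PPARg-UAS-bla HEK293H cells were plated, rested 5 h at 37 C, then treated with compounds plus rosiglitazone (50 nM final) for 17 h at 37 C; viability was then read by CellTiter-Glo luminescence after 30 min at room temperature.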

Experiment [13] has as its target Bile acid receptor (Homo sapiens) (UniProt Q96RI1). The experiment is described as follows: qHTS assay to identify small molecule agonists of the farnesoid-X-receptor (FXR) signaling pathway (AID 743220; active means well fitted activation curve with a large enough effect in the signal ratio in the repeat runs, not every such curve was filed as active; the % refers to the signal ratio). Summed up: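 Beta-lactamase reporter under UAS control in GeneBLAzer FXR HEK 293T cells (5000/well) measured with LiveBLAzer FRET substrate after 2 h at room temperature. Compound exposure lasted 16 h at 37C.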

For experiment [14], the target named is Aryl hydrocarbon receptor (Homo sapiens) (UniProt P35869). The experiment is described as follows: qHTS assay to identify small molecule that activate the aryl hydrocarbon receptor (AhR) signaling pathway (AID 743085).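 Further: HG2L7.5c1 human HepG2 liver cells with stably integrated DRE-driven firefly reporter; series mostly up to about 70 µM; nearly all actives have a fitted effect of over 15% in size.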 Summed up: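 Luminescence read-out: ONE-Glo reagent, 30 min at room temperature, in HG2L7.5c1 HepG2 reporter cells treated 24 h at 37C. Viability was measured beforehand by CellTiter-Fluor fluorescence after 30 min at 37C.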

Experiment [15] deals with Peroxisome proliferator-activated receptor gamma (Homo sapiens) (UniProt P37231). The experiment is described as follows: qHTS assay to identify small molecule agonists of the peroxisome proliferator-activated receptor gamma (PPARg) signaling pathway (AID 743094; active means well fitted activation curve with a large enough effect in the signal ratio in the repeat runs, not every such curve was filed as active; the % refers to the signal ratio). Summed up:
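GeneBLAzer PPARg UAS-bla HEK293H cells were plated, rested 5 h, then exposed to compounds for 17 h at 37C. Beta-lactamase activity was read by LiveBLAzer B/G FRET substrate fluorescence after 1 h at room temperature.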

For experiment [16] the target is unchanged. The experiment is described as follows: qHTS assay to identify small molecule antagonists of the peroxisome proliferator-activated receptor gamma (PPARg) signaling pathway (AID 743191; calls by dose curve; further: series mostly up to about 63 µM; nearly all actives have a fitted effect of over 30% in size). Summed up:
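GeneBLAzer PPARg UAS-bla HEK293H cells carrying a UAS-driven beta-lactamase reporter were plated at 3000 cells/well, preincubated 5 h at 37C, then given compound for 17 h at 37C; LiveBLAzer B/G FRET substrate was read after 1 h at room temperature.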

Experiment [17] can be described thus: qHTS assay to identify small molecule antagonists of the peroxisome proliferator-activated receptor delta (PPARd) signaling pathway - cell viability counter screen (AID 743213). Further: nearly all actives have a fitted effect of over 50% in size. Further: potency means the concentration at half of the fitted maximal effect. Summed up: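 HEK293H cells with the PPARd UAS-bla reporter, co-treated 17 h at 37 C with compounds and L165041 (300 nM final), were lysed with CellTiter-Glo. Luminescence indicated viable cell content.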

Experiment [18] deals with Bile acid receptor (Homo sapiens) (UniProt Q96RI1). The experiment is described as follows: qHTS assay to identify small molecule antagonists of the farnesoid-X-receptor (FXR) signaling pathway (AID 743217; active means well fitted inhibition curve with a large enough effect in the signal ratio in the repeat runs, not every such curve was filed as active; the % refers to the signal ratio). The procedure, abridged:
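FXR-UAS-bla HEK 293T cells (beta-lactamase reporter) given compound plus chenodeoxycholic acid (50 uM final), 16 h at 37C. LiveBLAzer B/G FRET substrate added for 2 h at room temperature; fluorescence read.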

Experiment [19] addresses Vitamin D3 receptor (Homo sapiens) (UniProt P11473). As to the kind of experiment: qHTS assay to identify small molecule antagonists of the vitamin D receptor (VDR) signaling pathway (AID 743223; active means well fitted inhibition curve with a large enough effect in the signal ratio in the repeat runs, not every such curve was filed as active; the % refers to the signal ratio). The procedure, abridged:
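Beta-lactamase reporter read-out: FRET substrate fluorescence after 2 h at room temperature, following 16 h exposure of VDR-bla cells to test compound plus 3 nM (final) 1alpha,25-dihydroxyvitamin D3 agonist at 37C.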

Records with an inconclusive call do not appear. Active and inactive are the calls of the source. Unless noted, the call rests on the fitted dose curve; in most records, active means well fitted curve in the direction sought with a large enough effect in the repeat runs; inconclusive means weak or mixed curves; inactive means no such curve, though single readings can be large; an effect the other way counts as inactive or inconclusive.

Peroxisome proliferator-activated receptor gamma (Homo sapiens), sequence (P37231 whole entry, looked up): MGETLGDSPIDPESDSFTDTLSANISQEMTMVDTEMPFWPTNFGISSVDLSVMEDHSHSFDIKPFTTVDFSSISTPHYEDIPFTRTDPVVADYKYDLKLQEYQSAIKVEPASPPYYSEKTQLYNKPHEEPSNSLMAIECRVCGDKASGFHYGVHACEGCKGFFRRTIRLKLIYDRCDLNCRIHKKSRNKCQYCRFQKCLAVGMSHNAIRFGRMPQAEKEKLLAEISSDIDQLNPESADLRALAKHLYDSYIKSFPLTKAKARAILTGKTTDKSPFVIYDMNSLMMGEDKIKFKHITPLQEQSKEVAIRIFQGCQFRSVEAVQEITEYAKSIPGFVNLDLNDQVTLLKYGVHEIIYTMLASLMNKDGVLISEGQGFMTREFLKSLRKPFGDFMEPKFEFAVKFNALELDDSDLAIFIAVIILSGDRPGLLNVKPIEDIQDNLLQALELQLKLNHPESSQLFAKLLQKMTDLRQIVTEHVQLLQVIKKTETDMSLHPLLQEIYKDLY
Peroxisome proliferator-activated receptor delta (Homo sapiens), sequence (Q03181 whole entry, looked up): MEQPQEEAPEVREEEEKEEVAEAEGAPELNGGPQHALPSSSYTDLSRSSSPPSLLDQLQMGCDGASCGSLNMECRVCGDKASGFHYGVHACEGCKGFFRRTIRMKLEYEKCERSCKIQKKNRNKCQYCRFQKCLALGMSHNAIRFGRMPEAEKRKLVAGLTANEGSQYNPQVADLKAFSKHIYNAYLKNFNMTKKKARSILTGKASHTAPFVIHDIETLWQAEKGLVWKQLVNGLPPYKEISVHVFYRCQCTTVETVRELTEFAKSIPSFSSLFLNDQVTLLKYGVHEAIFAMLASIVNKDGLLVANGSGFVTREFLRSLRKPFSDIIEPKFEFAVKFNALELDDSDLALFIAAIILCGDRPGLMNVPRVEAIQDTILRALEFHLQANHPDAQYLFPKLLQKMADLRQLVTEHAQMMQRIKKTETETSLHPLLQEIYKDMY
Bile acid receptor (Homo sapiens), sequence (Q96RI1 whole entry, looked up): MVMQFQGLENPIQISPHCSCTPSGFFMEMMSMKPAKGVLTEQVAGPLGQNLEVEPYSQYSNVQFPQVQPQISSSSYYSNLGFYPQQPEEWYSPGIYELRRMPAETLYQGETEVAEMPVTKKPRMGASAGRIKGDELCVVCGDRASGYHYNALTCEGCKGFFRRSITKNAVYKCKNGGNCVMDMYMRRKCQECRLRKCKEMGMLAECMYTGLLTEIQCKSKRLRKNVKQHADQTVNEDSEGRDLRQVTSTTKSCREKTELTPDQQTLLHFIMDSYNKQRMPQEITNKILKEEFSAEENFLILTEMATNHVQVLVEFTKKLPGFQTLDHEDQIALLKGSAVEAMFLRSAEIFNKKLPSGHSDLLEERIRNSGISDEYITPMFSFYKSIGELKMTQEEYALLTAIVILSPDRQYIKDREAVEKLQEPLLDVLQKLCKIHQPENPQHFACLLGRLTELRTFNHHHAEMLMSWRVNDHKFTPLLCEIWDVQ
Vitamin D3 receptor (Homo sapiens), sequence (P11473 whole entry, looked up): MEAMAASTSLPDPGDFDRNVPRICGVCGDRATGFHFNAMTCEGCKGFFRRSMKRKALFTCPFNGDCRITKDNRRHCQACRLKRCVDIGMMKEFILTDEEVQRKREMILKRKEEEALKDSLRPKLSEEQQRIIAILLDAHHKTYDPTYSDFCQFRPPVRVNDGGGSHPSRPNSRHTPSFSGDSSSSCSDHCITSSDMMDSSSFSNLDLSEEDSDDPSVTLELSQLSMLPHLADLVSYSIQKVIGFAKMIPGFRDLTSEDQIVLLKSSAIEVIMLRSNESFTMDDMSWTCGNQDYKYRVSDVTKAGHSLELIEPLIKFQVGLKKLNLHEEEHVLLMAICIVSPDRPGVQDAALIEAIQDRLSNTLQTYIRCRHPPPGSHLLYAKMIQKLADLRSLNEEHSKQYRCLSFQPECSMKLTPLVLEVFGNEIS
Aryl hydrocarbon receptor (Homo sapiens), sequence (P35869 whole entry, looked up): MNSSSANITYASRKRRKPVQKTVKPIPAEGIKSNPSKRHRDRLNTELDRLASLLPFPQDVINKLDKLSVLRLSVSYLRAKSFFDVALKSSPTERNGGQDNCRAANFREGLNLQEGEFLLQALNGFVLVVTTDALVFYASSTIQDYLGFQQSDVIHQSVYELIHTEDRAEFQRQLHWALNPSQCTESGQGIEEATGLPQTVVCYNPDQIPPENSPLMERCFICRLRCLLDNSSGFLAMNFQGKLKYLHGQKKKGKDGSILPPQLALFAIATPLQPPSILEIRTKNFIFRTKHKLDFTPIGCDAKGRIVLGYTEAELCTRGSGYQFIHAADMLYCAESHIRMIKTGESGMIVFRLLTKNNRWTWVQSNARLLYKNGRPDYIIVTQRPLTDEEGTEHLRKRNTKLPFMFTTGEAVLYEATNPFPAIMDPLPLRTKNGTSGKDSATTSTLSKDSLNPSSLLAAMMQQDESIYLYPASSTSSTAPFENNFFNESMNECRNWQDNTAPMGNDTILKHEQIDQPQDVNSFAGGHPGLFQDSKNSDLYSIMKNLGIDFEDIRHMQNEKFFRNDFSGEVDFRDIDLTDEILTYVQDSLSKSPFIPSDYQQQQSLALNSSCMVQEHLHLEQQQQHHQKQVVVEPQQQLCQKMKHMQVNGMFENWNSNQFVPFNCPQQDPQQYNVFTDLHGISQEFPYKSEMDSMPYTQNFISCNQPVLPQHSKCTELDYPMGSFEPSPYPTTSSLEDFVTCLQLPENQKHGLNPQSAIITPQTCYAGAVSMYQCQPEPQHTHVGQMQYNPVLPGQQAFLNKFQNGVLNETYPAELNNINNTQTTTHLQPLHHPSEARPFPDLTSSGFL

Regarding `CCCCCCOc1ccc(O)cc1`, the Potency entry in experiment [1], in experiment [3], in experiment [4], in [5], in [6] and in [8] was “inactive” throughout. Besides, the Potency entry in experiment [9], in experiment [10] and in [11] was “inactive” in each case. Besides, in [2], the Potency is 27.3 µM (active). In addition, the result in [7] was inactive.

For the compound `Cc1ccc(CCn2c3c(c4cc(Cl)ccc42)CN(C)CC3)cn1`, the Potency result in [12], in experiment [3], in [4], in experiment [5], in experiment [8] and in [13] was “inactive” each time.

Consider `O=C(Oc1ccccc1)c1cccc(C(=O)Oc2ccccc2)c1`, for which the Potency entry in experiment [1] and in experiment [4] was “inactive” throughout.

`Brc1ccccc1-c1ccccc1`: the Potency result in experiment [1], in [10] and in [11] was “inactive” in each case. For the same compound, the outcome in [7] was inactive.

Consider `C1CC(COCC2CO2)CCC1COCC1CO1` (stereo unspecified), for which the Potency result in [14], in experiment [15], in experiment [16], in experiment [12], in experiment [3] and in experiment [5] was “inactive” in each case. For the same compound, the Potency result in [6], in experiment [17], in experiment [18], in experiment [10] and in experiment [11] was “inactive” each time. The Potency in [2] is 54.5 µM (active). Also, in experiment [7], the result was inactive.

Turning to `CCC1(c2cnc[nH]2)Cc2ccccc2C1`, the Potency entry in [12], in experiment [3], in experiment [4], in experiment [6], in [17] and in experiment [10] was “inactive” in each case. The Potency result in experiment [19] is “inactive”. Further, in [7], the outcome was inactive.

`CCCCCCC(C)OC(=O)COc1nc(F)c(Cl)c(N)c1Cl` (stereo unspecified): the Potency result in experiment [2], in [3], in experiment [8], in [9], in experiment [10] and in experiment [11] was “inactive” each time. Moreover, the call in experiment [7] was inactive.

Consider `COC(=O)[C@]1(C)CCC[C@@]2(C)[C@H]1CC=C1C=C(C(C)C)CC[C@@H]12`, for which the Potency result in experiment [1], in experiment [3], in [17], in experiment [18], in [11] and in [19] was “inactive” throughout. The Potency was 54.9 µM (active) in experiment [12] and 61.1 µM (active) in experiment [2].

Turning to `O=C1Nc2ccc(Cl)cc2[C@@](C#CC2CC2)(C(F)(F)F)O1`, the Potency entry in experiment [1], in experiment [15], in experiment [3], in experiment [17], in experiment [8] and in [9] was “inactive” in each case. Besides, the Potency entry in experiment [11] and in [19] was “inactive” in each case. Also, the figures for the Potency in experiment [2] and in [4] were 13.3 µM (active) and 5.31 µM (active), respectively. Also, in experiment [7], the compound was called inactive.

Turning to `COC(=O)C1=C(C)NC(C)=C(C(=O)OCCCN2CCC(c3ccccc3)(c3ccccc3)CC2)C1c1cccc([N+](=O)[O-])c1` (stereo unspecified), the Potency was 29.8 µM (active) in [1]; 33.5 µM (active) in experiment [12]; 10.6 µM (active) in experiment [6]; 11.9 µM (active) in [17]; 26.6 µM (active) in experiment [10]. For the same compound, the Potency result in experiment [4] was “inactive”.

Values taken from PubChem BioAssay (Tox21).
